In test [1] the target is Platelet-derived growth factor receptor beta (Homo sapiens) (UniProt P09619). The conditions noted are these: at 1 µM.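 Note: each value is a mean percent inhibition.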
The target of test [2] is Tyrosine-protein kinase FRK (Homo sapiens) (UniProt P42685). To be noted: at 0.1 µM.
The target is the same in test [3]. To be noted: at 1 µM.
The target of test [4] is Protein-tyrosine kinase 2-beta (Homo sapiens) (UniProt Q14289). To be noted: at 0.1 µM.
The target is the same in test [5]. To be noted: at 1 µM.
Test [6] concerns the target Proto-oncogene tyrosine-protein kinase receptor Ret (Homo sapiens) (UniProt P07949). The conditions noted are these: at 0.1 µM.
Test [7] shares this target. To be noted: at 1 µM.
The subject of test [8] is Proto-oncogene tyrosine-protein kinase receptor Ret (Homo sapiens), P07949 [V804L]. The conditions noted are these: at 0.1 µM.
Test [9] shares this test system. The conditions noted are these: at 1 µM.
The subject of test [10] is Proto-oncogene tyrosine-protein kinase receptor Ret (Homo sapiens), P07949 [Y791F]. To be noted: at 0.1 µM.

A word on the inhibition: it is the relative decrease from the control value, in per cent.

Sequence of Protein-tyrosine kinase 2-beta (Homo sapiens) (Q14289 whole entry, looked up): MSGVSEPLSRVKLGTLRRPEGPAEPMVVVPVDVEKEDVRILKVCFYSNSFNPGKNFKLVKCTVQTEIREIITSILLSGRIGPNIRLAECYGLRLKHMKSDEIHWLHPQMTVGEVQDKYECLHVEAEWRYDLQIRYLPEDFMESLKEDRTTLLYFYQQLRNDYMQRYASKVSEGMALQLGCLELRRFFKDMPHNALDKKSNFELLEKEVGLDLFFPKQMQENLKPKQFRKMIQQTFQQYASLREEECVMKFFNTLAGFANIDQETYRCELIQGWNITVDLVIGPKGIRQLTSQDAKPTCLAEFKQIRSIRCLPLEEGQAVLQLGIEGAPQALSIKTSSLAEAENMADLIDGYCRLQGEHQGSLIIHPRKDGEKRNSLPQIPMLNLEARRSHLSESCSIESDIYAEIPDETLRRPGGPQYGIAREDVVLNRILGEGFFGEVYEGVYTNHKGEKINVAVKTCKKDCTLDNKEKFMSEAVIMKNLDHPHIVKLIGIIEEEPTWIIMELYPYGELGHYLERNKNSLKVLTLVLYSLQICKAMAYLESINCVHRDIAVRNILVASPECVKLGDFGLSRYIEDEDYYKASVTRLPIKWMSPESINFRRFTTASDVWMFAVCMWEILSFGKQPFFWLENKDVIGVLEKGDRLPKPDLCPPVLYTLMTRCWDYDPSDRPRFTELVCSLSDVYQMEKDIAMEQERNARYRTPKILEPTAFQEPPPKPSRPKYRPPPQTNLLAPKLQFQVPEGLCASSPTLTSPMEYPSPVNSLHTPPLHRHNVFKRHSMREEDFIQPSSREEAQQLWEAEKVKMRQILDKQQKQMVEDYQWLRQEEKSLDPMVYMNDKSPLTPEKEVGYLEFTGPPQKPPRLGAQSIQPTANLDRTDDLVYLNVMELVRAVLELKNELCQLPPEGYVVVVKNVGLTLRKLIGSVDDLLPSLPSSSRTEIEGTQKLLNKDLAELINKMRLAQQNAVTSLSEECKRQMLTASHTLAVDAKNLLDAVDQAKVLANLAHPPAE
Sequence of Proto-oncogene tyrosine-protein kinase receptor Ret (Homo sapiens), P07949 [V804L] (P07949 whole entry V804L): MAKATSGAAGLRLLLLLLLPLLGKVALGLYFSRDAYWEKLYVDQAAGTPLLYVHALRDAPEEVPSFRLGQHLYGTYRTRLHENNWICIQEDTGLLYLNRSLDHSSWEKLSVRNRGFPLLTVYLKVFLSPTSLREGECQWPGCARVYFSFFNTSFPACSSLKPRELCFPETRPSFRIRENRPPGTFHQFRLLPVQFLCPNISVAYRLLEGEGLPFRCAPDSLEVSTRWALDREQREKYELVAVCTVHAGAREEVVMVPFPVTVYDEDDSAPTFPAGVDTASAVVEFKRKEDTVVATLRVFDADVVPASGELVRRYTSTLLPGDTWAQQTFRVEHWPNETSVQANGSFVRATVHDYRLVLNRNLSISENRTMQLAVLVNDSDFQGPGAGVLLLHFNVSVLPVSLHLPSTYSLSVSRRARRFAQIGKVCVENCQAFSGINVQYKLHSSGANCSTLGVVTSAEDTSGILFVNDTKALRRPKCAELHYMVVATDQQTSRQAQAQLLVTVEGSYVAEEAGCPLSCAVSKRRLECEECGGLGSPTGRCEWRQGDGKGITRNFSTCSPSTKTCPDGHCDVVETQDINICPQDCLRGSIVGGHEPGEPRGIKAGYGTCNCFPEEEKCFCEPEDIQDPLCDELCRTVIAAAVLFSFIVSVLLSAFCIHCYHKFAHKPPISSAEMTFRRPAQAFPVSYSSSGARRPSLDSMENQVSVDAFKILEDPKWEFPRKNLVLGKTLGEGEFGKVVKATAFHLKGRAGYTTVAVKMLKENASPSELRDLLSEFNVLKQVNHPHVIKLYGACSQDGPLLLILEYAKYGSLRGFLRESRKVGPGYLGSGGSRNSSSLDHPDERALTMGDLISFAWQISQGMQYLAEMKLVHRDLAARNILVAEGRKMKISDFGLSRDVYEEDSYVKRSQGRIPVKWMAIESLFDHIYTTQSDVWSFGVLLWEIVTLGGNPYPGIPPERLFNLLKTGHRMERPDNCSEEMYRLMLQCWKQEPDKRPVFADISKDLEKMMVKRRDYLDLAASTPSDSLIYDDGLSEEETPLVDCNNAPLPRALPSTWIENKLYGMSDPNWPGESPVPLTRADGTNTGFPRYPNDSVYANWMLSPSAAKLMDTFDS
Sequence of Platelet-derived growth factor receptor beta (Homo sapiens) (P09619 whole entry): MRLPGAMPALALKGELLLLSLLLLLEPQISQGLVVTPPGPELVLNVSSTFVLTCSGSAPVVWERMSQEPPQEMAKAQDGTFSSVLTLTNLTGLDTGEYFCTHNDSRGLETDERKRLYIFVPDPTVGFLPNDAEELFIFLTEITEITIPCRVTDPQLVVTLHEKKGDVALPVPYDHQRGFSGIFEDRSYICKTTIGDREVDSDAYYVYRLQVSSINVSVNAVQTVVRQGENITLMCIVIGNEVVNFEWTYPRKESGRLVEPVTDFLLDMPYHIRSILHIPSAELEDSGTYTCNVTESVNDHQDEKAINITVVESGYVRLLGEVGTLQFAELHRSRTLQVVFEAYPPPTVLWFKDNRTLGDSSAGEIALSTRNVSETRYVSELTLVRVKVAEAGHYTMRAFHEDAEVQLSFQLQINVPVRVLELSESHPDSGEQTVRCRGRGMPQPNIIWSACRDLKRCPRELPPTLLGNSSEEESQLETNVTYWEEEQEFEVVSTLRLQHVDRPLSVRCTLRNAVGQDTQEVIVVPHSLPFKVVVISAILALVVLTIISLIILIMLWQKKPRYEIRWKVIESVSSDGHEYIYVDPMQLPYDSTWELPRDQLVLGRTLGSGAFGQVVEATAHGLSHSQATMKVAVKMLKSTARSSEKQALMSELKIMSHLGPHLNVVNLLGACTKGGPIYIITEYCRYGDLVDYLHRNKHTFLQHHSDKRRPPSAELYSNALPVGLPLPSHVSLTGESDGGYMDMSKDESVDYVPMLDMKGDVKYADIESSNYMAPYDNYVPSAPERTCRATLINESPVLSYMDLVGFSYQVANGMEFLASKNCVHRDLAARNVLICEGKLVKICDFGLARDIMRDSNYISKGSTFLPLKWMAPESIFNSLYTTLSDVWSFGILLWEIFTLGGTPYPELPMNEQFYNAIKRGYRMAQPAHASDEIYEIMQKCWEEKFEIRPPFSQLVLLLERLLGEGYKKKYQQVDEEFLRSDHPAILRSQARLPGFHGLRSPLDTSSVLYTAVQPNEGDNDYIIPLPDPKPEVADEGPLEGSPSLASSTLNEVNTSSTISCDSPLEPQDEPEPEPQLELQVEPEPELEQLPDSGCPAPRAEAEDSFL
Sequence of Proto-oncogene tyrosine-protein kinase receptor Ret (Homo sapiens) (P07949 whole entry): as the sequence (P07949 whole entry V804L) above, with L804V counted along it
Sequence of Proto-oncogene tyrosine-protein kinase receptor Ret (Homo sapiens), P07949 [Y791F] (P07949 whole entry Y791F): as the sequence (P07949 whole entry V804L) above, with Y791F, L804V counted along it
Sequence of Tyrosine-protein kinase FRK (Homo sapiens) (P42685 whole entry): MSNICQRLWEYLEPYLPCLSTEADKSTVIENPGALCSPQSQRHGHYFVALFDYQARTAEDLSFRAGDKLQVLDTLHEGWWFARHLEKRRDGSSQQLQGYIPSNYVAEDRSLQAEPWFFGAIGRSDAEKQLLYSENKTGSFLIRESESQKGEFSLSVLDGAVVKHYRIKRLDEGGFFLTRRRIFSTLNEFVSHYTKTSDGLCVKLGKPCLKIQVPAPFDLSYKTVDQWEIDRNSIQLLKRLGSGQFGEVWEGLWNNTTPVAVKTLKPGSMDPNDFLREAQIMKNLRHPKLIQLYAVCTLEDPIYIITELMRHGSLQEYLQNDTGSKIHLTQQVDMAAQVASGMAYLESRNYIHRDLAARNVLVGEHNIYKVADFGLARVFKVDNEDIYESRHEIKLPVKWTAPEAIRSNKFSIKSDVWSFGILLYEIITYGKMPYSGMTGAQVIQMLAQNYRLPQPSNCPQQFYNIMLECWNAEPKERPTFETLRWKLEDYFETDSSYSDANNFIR

With `Cc1ccc2c(-c3ccnc(Nc4ccc5c(c4)OCCO5)n3)c(-c3ccc(C(F)(F)F)cc3)nn2n1`, the inhibition in test [1] was 4.63%; in test [2], -1.35%; in test [3] it was -0.65%; in test [4] it was -0.75%; in test [5], 2.42%; in test [6] it was -1.02%. The inhibition in test [7] was found to be 3.09%; in test [8], 0.74%; in test [9], 1.64%; in test [10], 1.62%.

In the case of `NS(=O)(=O)c1ccc(N/N=C2\C(=O)Nc3ccc(Cl)cc32)cc1`, the inhibition in test [1] is 36.7%; in test [2] it was 1.76%; in test [3], 1.45%; in [4], 6.41%; in [5] it was 14%; in [6], -0.09%. Moreover, the inhibition in [7] was found to be 14.5%; in [8] it was 8.27%; in [9], 41.6%; in [10] it was 2.06%.

Take `CN(C)c1cc2c(Nc3ccc4c(cnn4Cc4ccccc4)c3)ncnc2cn1`: the inhibition was found to be 7.75% in test [1]; 1.92% in [2]; 2.5% in [3]; 4.48% in [4]; 5.1% in [5]; 1.87% in test [6]. Also, the inhibition in test [7] is 13.6%; in test [8], 3.56%; in test [9], 0.35%; in [10], 5.78%.

Regarding `[O-][S+]1CCN(Cc2ccc(-c3ccc4ncnc(Nc5ccc(OCc6ccccc6)c(Cl)c5)c4c3)o2)CC1`, the inhibition is 4.43% in [1]; 0.22% in test [2]; 1.48% in test [3]; 6.05% in test [4]; 1.47% in [5]; 3.12% in test [6]. In addition, the inhibition in [7] was 3.49%; in [8], 2.69%; in test [9] it was 3.13%; in test [10], 4.06%.

On to `O=S(=O)(CCOCc1ccc(-c2ccc3ncnc(Nc4ccc(OCc5cccc(F)c5)c(Cl)c4)c3c2)o1)c1ccccc1`, for which the inhibition in test [1] was 7.33%; in test [2], 1.09%; in test [3] it was 0.79%; in test [4], 4.11%; in [5] it was 8.55%; in [6], 5.25%. Further, the inhibition in test [7] was determined as 5.38%; in test [8], 6.3%; in test [9], 10.1%; in test [10], 7.95%.

For the molecule `c1ccc(Cc2nc3ccc(Nc4ncnc5ccccc45)cc3[nH]2)cc1`, the inhibition was determined as 14.8% in [1]; 2.62% in test [2]; 0.81% in test [3]; 2.62% in test [4]; 13.4% in test [5]; 4.63% in test [6]. Further, the inhibition in test [7] was determined as 9.44%; in [8], 2.59%; in [9], 9.82%; in test [10] it was 3.35%.

In the case of `Nc1nccc(-c2c(-c3ccc(F)cc3)ncn2CCCN2CCOCC2)n1`, the inhibition was determined as 11.8% in test [1]; 1.5% in [2]; 1.08% in [3]; 9.24% in test [4]; 8.65% in [5]; 4.75% in test [6]. The inhibition in test [7] is 5.26%; in [8], 1.67%; in test [9], 4.72%; in [10], 2.28%.

In the case of `C[C@@H](Oc1cc(-n2cnc3ccc(OCC4CCN(C)CC4)cc32)sc1C(N)=O)c1ccccc1C(F)(F)F`, the inhibition is 81.5% in test [1]; -0.4% in test [2]; 0.5% in [3]; -2.32% in test [4]; 6.22% in test [5]; 2.63% in [6]. Further, the inhibition stood at 11.6% in [7], 2.09% in [8], 18.5% in test [9] and 1.2% in test [10].

Take `CN(C)C(=O)O[C@H]1CN[C@H](C#Cc2cc3ncnc(Nc4ccc(OCc5cccc(F)c5)c(Cl)c4)c3s2)C1`: the inhibition in test [1] worked out at 6.43%; in [2] it was 1.37%; in test [3] it was 1.4%; in [4], 6.18%; in test [5], 3.98%; in test [6], 4.97%. In addition, the inhibition in [7] was 19.5%; in test [8] it was 3.2%; in test [9] it was 4.12%; in test [10], 3.68%.

For `NS(=O)(=O)c1cccc(Nc2cc(-c3ccc(F)cc3)n[nH]2)c1`, the inhibition in test [1] turned out to be 38%; in test [2], 1.05%; in test [3], 2.07%; in test [4] it was 7.64%; in test [5] it was 12.6%; in test [6], 4.74%. In addition, the inhibition is 17.9% in test [7], 5.42% in test [8], 25.3% in test [9] and 3.26% in test [10].

In the case of `COC(=O)c1ccc2c(c1)C(=Cc1cc(Br)c(O)c(Br)c1)C(=O)N2`, the inhibition in [1] is 6.26%; in [2], 1.55%; in test [3], 7.02%; in test [4], 3.82%; in test [5], 13.8%; in test [6] it was 7.67%. For the same molecule, the inhibition in test [7] stood at 25.8%; in test [8], 7.28%; in [9], 39.8%; in test [10], 12.2%.

As to `CC(C)c1ccc(Nc2nccc(-c3cnn4ncccc34)n2)cc1`, the inhibition came to 40.8% in test [1]; 0.49% in test [2]; 1.12% in test [3]; 12% in test [4]; 45.8% in test [5]; 6.8% in test [6]. For the same molecule, the inhibition in test [7] is 14.4%; in [8], 4.06%; in [9], 10.1%; in test [10], 5.09%.

Consider `ON=C1CCc2cc(-c3nc(C4CCNCC4)[nH]c3-c3ccncc3)ccc21`, for which the inhibition in test [1] was 23.3%; in test [2], 2.38%; in test [3], -1.06%; in [4] it was 1.86%; in test [5] it was 1.17%; in [6] it was 1.22%. The inhibition in [7] was 7.25%; in test [8] it was 6.18%; in [9] it was -3.85%; in test [10], 1.94%.

On to `Cc1cc(O)cc(C)c1/C=C/c1cncc(C(=O)N(C)C)c1`, for which the inhibition in test [1] was 10%; in [2], -0.14%; in test [3], 1.73%; in test [4], 5.04%; in [5] it was 3.05%; in test [6] it was 8.48%. Further, the inhibition turned out to be 11.8% in test [7], 6.64% in test [8], 9.06% in test [9] and 8.23% in [10].

`C[C@@H](Oc1cc(-n2cnc3ccc(OC[C@@H](O)CO)cc32)sc1C(N)=O)c1ccccc1Cl`: the inhibition in [1] was 54.6%; in test [2] it was 0.8%; in test [3], 2.17%; in test [4], -2.91%; in test [5] it was -1.09%; in test [6] it was 0.87%. Further, the inhibition in test [7] was 7.49%; in test [8] it was 2.02%; in [9], 5.35%; in test [10] it was -0.83%.

Take `Cc1ccc(NC(=O)CC2CC2)cc1-c1ccc(C(=O)NCC2CC2)cc1`: the inhibition in test [1] came to 8.86%; in test [2], 2.5%; in [3], 2.58%; in test [4], 5.55%; in [5], 9.67%; in test [6], 4.79%. The inhibition came out at 9.25% in test [7], 2.68% in test [8], 10% in [9] and 7.7% in test [10].

Values taken from ChEMBL document CHEMBL1961873, “Compounds: GSK PKIS; Assays: Nanosyn kinase panel” (2012).
